# miR-122 sensor – inhibitors of miR-122 in Huh7 cells; Huh7 miR-122 Renilla luciferase sensor, 48 h; neutral wells = 0, positive control = 100; activation (reporter increase), % at 12.5 µM; hit rate 0.3% among 340,000; AID 602342;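 active means mean replicate activation score at least 90 and every replicate individually at or above 90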;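 further: higher luciferase means less miR-122 activity so hits act as miR-122 inhibitors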
# PAX8 inh HTS – PAX8 transcriptional activity inhibition; RMG-I TPO-luciferase reporter, SteadyGlo, 24 h; inhibition, % at 12.6 µM; hit rate 1.2% among 360,000;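 active means mean replicate inhibition at least 60% with every replicate also reaching 60%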;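 further: luciferase light reporting Pax8 driven TPO promoter activity; plate controls were median of neutral control wells for no effect and mitoxantrone controls for full effect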
# EWS-Fli block – blocks EWS/Fli oncoprotein-driven transcription | A673 NR0B1-luciferase reporter, viability-normalised | inhibition, % at 12.6 µM | hit rate 0.67% among 350,000;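 active means mean inhibition of at least 50% after viability correction, with every replicate also passing that limit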;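 further: firefly luciferase signal divided by Alamar Blue viability fluorescence both relative to DMSO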
# HIV Env fusion – HIV envelope-mediated fusion inhibition; HeLa-JRFL Env/CEM21 cell fusion, luciferase; inhibition, % at 12.3 µM; hit rate 1.1% among 360,000; AID 651610;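 active means mean replicate inhibition score of at least 50 and every replicate individually at or above 50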;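 further: 0% = plate neutral controls and 100% = maraviroc near 300 nM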
# GSIS activator – primary screen for activators of insulin secretion dependent on glucose, INS-1E cells, GLuc reporter luminescence. hit rate 0.61% among 370,000. activation, % at 16.6 µM. INS-1E GLuc reporter insulin secretion, 2-3 h;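 active means lowest replicate activation of at least 40%, so every replicate reaches that level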;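 further: 0% = median of neutral control wells and 100% = median of IBMX positive control wells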
# C2C12 statin – suppression of simvastatin myotoxicity. C2C12 myotubes + simvastatin, ATP luminescence, 48 h; scaled: DMSO 0, geranylgeraniol control 100. rescue of ATP level, % at 7.49 µM. hit rate 0.78% among 330,000. AID 602340;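 active means mean ATP rescue above about 67%, or every replicate alone reaching that limit, limit read from the data, passing the limit was not always enough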;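 further: myotubes were challenged with 10 µM simvastatin during compound exposure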
# Starred values were filed as active, the others as inactive; ? = inconclusive; / = not tested or not shown; [ ] = another dose, or the depositor's remark. In the library only some 3.1% were active in any assay of this set; here they are far more common.
SMILES,miR-122 sensor,PAX8 inh HTS,EWS-Fli block,HIV Env fusion,GSIS activator,C2C12 statin
O=C1C(=O)c2cccnc2-c2ncccc21,/,107*,42,60*,29,/
O=C(N[C@@H]1CC[C@@H](CCNS(=O)(=O)c2ccccc2)O[C@@H]1CO)c1cccnc1,/,-4,-6,4[16.7 µM],9,3
Fc1ccc(-c2nnc(CN3CCN(c4ncc(C(F)(F)F)cc4Cl)CC3)o2)cc1,-12,0,/,68*,/,0
CCNc1nc(NCC)n2c(SCC(=O)NC34CC5CC(CC(C5)C3)C4)nnc2n1,3,3,/,/,-8,0
CCC(C)c1ccccc1OCCCN(C)Cc1ccccc1 (configuration not stated),-1,10,16,15,192*,-3
CCc1ccc(-c2cc(C)no2)cc1S(=O)(=O)Nc1ccc(C)cn1,?,20,1,8,32,-25
C[C@@H]1CCCCO[C@H](CN(C)Cc2ccc(Cl)c(Cl)c2)[C@@H](C)CN([C@@H](C)CO)C(=O)c2cc(NC(=O)CCC(F)(F)F)ccc2O1,-9[16.7 µM],56,4,-78[16.7 µM],-17,/
CN(Cc1ccccc1)C(=O)c1ccc(Nc2nc(C(N)Cc3ccccc3)cs2)nc1 (configuration not stated),6,25,21,-40,/,-19
Cc1ccccc1OCC(=O)Nc1cccc(Cl)c1C,1,-7,-39,-17,-5,-7
CC(C)NC(=O)N(C)C[C@@H]1Oc2ncc(-c3cncnc3)cc2C(=O)N([C@@H](C)CO)C[C@@H]1C,/,-33,-8,-7[16.7 µM],19,5
CC1CCN(S(=O)(=O)c2ccc(NC(=O)Cc3ccc(S(=O)(=O)N4CCOCC4)s3)cc2)CC1,14,51,40,61*,-28,4
O=C(C[C@@H]1CC[C@@H]2[C@H](COC[C@@H](O)CN2S(=O)(=O)c2cccc(Cl)c2)O1)Nc1ccc(-c2ccccc2)cc1,-12[16.7 µM],83*,-1,/,-3,-2
Cc1ccc(S(=O)(=O)N(C)C[C@H]2Oc3ncc(Br)cc3C(=O)N([C@@H](C)CO)C[C@@H]2C)cc1,4[16.7 µM],8,-6,77*[16.7 µM],-21,1
C[C@H](CO)N1C[C@H](C)[C@H](CN(C)Cc2ccc(C(=O)Nc3ccccc3N)cc2)Oc2ccc(NS(C)(=O)=O)cc2CC1=O,88[16.7 µM],20,26,-4[16.7 µM],-12,-52
COc1cccc(NC(=O)C2(C)CCN2C(C)C)c1OC (configuration not stated),7,7,6,-6,8,50
O=S1(=O)N=CN(Cc2cccc(F)c2)c2ccccc21,157*,14,/,-25,/,/
CC(=O)c1c(C(C)=O)c(C)n(Cc2ccc(Cl)cc2)c1C,-17,22,/,?,/,144*
Cc1ccc(CSc2nnc3nc(C)cc(C)n23)cc1,-3,/,/,/,10,139*
COC(=O)c1c(NC(=O)c2ccccc2N(C)S(=O)(=O)c2ccccc2)sc2c1CCCC2,61,/,/,/,/,/
CC(C)CNC(=O)c1ccccc1SCC(=O)NC12CC3CC(CC(C3)C1)C2,/,5,/,64*,-10,/
O=C(c1ccccc1NS(=O)(=O)c1ccccc1[N+](=O)[O-])N1CCOCC1,-5,17,/,2,-6,/
CS(=O)(=O)Nc1ccc2c(c1)[C@H]1C[C@@H](CC(=O)NCC(F)(F)F)O[C@H](CO)[C@H]1O2,1[16.7 µM],4,7,-49[16.7 µM],6,-5
CCOc1ccc(N/C=C/C(=O)c2ccccc2)c([N+](=O)[O-])c1,/,-26,60*,-235,-6,/
O=C(NCCN1CCOCC1)/C(=C/c1ccccc1)NC(=O)c1ccccc1,-3,-1,-8,-5,47*,-4
CCOC(=O)c1ccc(N2C(=O)CC(N3CCN(C/C=C/c4ccccc4)CC3)C2=O)cc1 (configuration not stated),0,/,/,/,/,127*
SMILES,miR-122 sensor,PAX8 inh HTS,EWS-Fli block,HIV Env fusion,GSIS activator,C2C12 statin
O=C(C1CCC1)N1CC2(C1)[C@@H](c1ccccc1)[C@@H](CO)N2CC1CCCC1,/,/,/,/,-11,/
COc1ccc(S(=O)(=O)N[C@@H]2CC[C@@H](CCNC(=O)c3ccccc3F)O[C@@H]2CO)cc1,/,-13,-3,13[16.7 µM],-7,-3
CO[C@H]1CN(C)C(=O)c2cc(NC(=O)CC(F)(F)F)ccc2OC[C@H](C)N(S(=O)(=O)c2cn(C)cn2)C[C@H]1C,/,6,-2,/,-5,-6
COc1ccc(CN2CC3(C2)[C@H](c2ccccc2)[C@@H](CO)N3CC2CCCC2)cc1,/,/,/,/,-10,/
CCC(C)(C)NC(=O)c1ccccc1Oc1ccccc1,/,-3,19,9,12,/
CC(=O)N1CCSc2ccc(S(=O)(=O)NCCc3ccc(Cl)cc3)cc21,94*,15,/,14,1,-23
C[C@@H]1CCCCO[C@@H](CN(C)Cc2ccc(Cl)c(Cl)c2)[C@@H](C)CN([C@H](C)CO)C(=O)c2cc(NC(=O)Nc3ccc(C(F)(F)F)cc3)ccc2O1,16[16.7 µM],59,1,27[16.7 µM],8,-20
